Assay results from the supplement of paper PMC6555819.

Columns and labels:
Experiment in all cases: PBM binding z-score (relative to random genomic background probes); higher = stronger binding; sequences stand for … in GC…GCGATTGACAGCGTAGAATGAAGG
[1] = test system: FXR:RXRa (NR concentration 270 nM, RXRa partner concentration 90 nM)
Outline: (§1)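 Probes were double-stranded and carried 34-nt variable regions with direct-repeat seeds, single-nucleotide variants, half-site ablations and random human genomic background sequences, printed on custom Agilent 4×180K protein-binding microarrays. Arrays were incubated 1 h with ligand-free nuclear receptor dimers in PBS pH 7.4, 2% milk, 0.02% Triton X-100, 1 mM DTT, 0.2 mg/mL BSA and 0.4 mg/ml salmon testes DNA. Antibodies against each partner (one per run) detected binding, and scanned fluorescence was regression-normalized. Binding z-scores use the random background probes as reference.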

[2] = test system: LXRa:RXRa (NR concentration 270 nM, RXRa partner concentration 90 nM)
Outline: as §1

[3] = test system: LXRa homodimer (NR concentration 270 nM)
Outline: as §1

[4] = test system: LXRb:RXRa (NR concentration 270 nM, RXRa partner concentration 90 nM)
Outline: as §1

[5] = test system: LXRb homodimer (NR concentration 270 nM)
Outline: as §1

[6] = test system: PPARa:RXRa (NR concentration 270 nM, RXRa partner concentration 90 nM)
Outline: as §1

[7] = test system: PPARg:RXRa (NR concentration 180 nM, RXRa partner concentration 90 nM)
Outline: as §1

[8] = test system: PPARg:RXRa 270nM:90nM, anti-RXR (NR concentration 270 nM, RXRa partner concentration 90 nM)
Outline: as §1

[9] = test system: PPARg:RXRa 30nM:10nM, anti-RXR (NR concentration 30 nM, RXRa partner concentration 10 nM)
Outline: as §1

[10] = test system: PPARg:RXRa 90nM:30nM, anti-RXR (NR concentration 90 nM, RXRa partner concentration 30 nM)
Outline: as §1

| Sequence | PBM binding z-score [1] | PBM binding z-score [2] | PBM binding z-score [3] | PBM binding z-score [4] | PBM binding z-score [5] | PBM binding z-score [6] | PBM binding z-score [7] | PBM binding z-score [8] | PBM binding z-score [9] | PBM binding z-score [10] |
| --- | --- | --- | --- | --- | --- | --- | --- | --- | --- | --- |
| TCTGCGAGGTCAACGATGGTCAGCTAATCTGCTA | 6.96 | 5.84 | 1.07 | 4.75 | 1.01 | 5.65 | 5.8 | 6.12 | 3.37 | 4.91 |
| TCTTGTAGATCAATAGAGGTTAACAAAGTGCGCT | 0.932 | 4.21 | 0.47 | 2.29 | 0.171 | 2.18 | 0.373 | 1.66 | 2.57 | 2 |
| TGAATGAGGTTAAAGATCAGGGGACGTGGCGTCG | 3.07 | 2.68 | -0.153 | 1.66 | 1.09 | 4.35 | 5.2 | 6.37 | 5.28 | 6.61 |
| CCTTACGGGTCAAGTTTATAGCACGGGTGGTACG | 6.15 | 4.11 | 0.444 | 3.48 | 0.604 | 5.14 | 4.2 | 4.22 | 1.91 | 3.06 |
| TAACCTAGGTCATTGGGCCAGTATAGTACGCATC | 5.13 | 4.92 | 2.81 | 3.43 | 0.934 | 4.54 | 4.87 | 4.88 | 1.89 | 3.88 |
| TCGAGTAGGTTAGTCGGAGCATTCAGCCAACATA | -0.453 | -0.512 | -0.667 | -0.741 | -1.46 | 0.0631 | -0.127 | 0.379 | 0.624 | 0.538 |
| ATCTCTAGGTAAGACTGAGTTCAGTGAAGAACGC | 0.449 | 0.657 | 0.601 | 0.352 | 0.691 | 0.568 | -0.0566 | 0.369 | 0.167 | 0.0734 |
| CCGTCTGGGGCATAAGGTTACCATAAGCCAGCCC | 0.562 | 2.1 | -0.402 | 0.847 | -1.32 | 1.78 | 1.29 | 2.07 | 0.233 | 1.54 |
| CGTCAAAGTTCAACTAAGGTACCGTAAAGCACGC | 7.12 | 6.16 | 4.3 | 4.18 | 2.24 | 5.12 | 4.93 | 5.42 | 2.29 | 4.15 |
| TCTAGTTGGTCAACGGTCACACACTCGAAATGCG | 0.705 | 0.745 | 0.892 | 1.04 | 0.0272 | 2.38 | 3.99 | 5.35 | 4.78 | 5.32 |
| ATACAAAGGTGATCGTGAGGTCGTTGATACTAAC | 2.64 | 2.6 | 0.941 | 1.91 | 0.00532 | 2.76 | 1.87 | 1.95 | 0.554 | 1.27 |
| GCTGCTAGGTCAGGTTGGTCAGCTATCGGGTACG | 1.38 | 0.811 | -0.13 | 0.574 | -0.138 | 1.42 | 0.304 | 1.19 | -0.614 | 0.562 |
| TCTTGTAGATCACGCAGGTTAAGAAAGCCTGAGT | 0.613 | 0.539 | -0.162 | 0.551 | -0.17 | 1.09 | -0.0924 | 1.37 | 2.72 | 1.89 |
| ACTAGCAGGCCAAGGGTCACCCAAGATTAGTCCG | 3.24 | 2.98 | 0.036 | 2.76 | -0.624 | 5.01 | 8.49 | 7.88 | 6.88 | 9.09 |
| CCTTACGGGTCACTCCAGGTTATAGGATCGGAGT | 4.94 | 7.84 | 1.93 | 5.04 | -0.0329 | 4.39 | 3.38 | 3.76 | 1.12 | 2.6 |
| ATTAGCAGGCCAAGGGTCACTCAAGATTAGTCCG | 2.8 | 2.8 | 0.436 | 2.69 | -0.147 | 4.73 | 7.98 | 7.44 | 6.52 | 7.55 |
| TAGCCTAGGTCATTCTGGGGCCAGTATAGAAAGC | 4.29 | 3.66 | 0.795 | 2.94 | 1.34 | 3.37 | 1.98 | 2.19 | 0.292 | 1.44 |
| TCATATAGGTAATCCAGGTGAAAGTCGGCATCTA | 1.03 | 1.21 | 0.37 | 0.829 | 0.397 | 2.4 | 1.87 | 2.9 | 4.14 | 3.53 |
| AATACAGGGTCATCGTAGGCCAGAGAACGCACAG | 7.44 | 6.64 | 2.11 | 4.8 | 1.09 | 6.16 | 7.11 | 6.17 | 2.74 | 5.08 |

| Sequence | PBM binding z-score [1] | PBM binding z-score [2] | PBM binding z-score [3] | PBM binding z-score [4] | PBM binding z-score [5] | PBM binding z-score [6] | PBM binding z-score [7] | PBM binding z-score [8] | PBM binding z-score [9] | PBM binding z-score [10] |
| --- | --- | --- | --- | --- | --- | --- | --- | --- | --- | --- |
| CAGCCTAGGTCAGGGCCAGTATGGGAGGAACGTT | 1.41 | 0.705 | -0.724 | 0.176 | -1.05 | 2.06 | 0.648 | 0.825 | -0.673 | 0.0186 |
| TCTCGGCGGACACGAAGGTCAGAGCTTTCCAGAG | 0.592 | 0.668 | 0.198 | 0.454 | -1.37 | 1.5 | 0.0295 | 1.04 | 1.16 | 1.08 |
| CAAACTAGGTCCCCGGAAGGTCAAAGTCCGCATG | 2.38 | 3.13 | 2.88 | 2.9 | 0.475 | 3.7 | 2.01 | 2.86 | 0.494 | 1.63 |
| TCGAGTAGGTTATGGGCATTCAGAATGGCGTCGA | -0.455 | 0.186 | -0.538 | -0.2 | -1.18 | 0.825 | 0.399 | 1.47 | 0.906 | 1.13 |
| TCTTGTCGATCAAGCAGGTTAAGAAAGCCTGAGT | -0.117 | 0.258 | -0.542 | 0.373 | -0.662 | 0.754 | -0.443 | 1.21 | 2.65 | 1.95 |
| CCTTACGGGTCACTCCAGGTTTTAGCATCGGAGT | 4.87 | 5.1 | 0.102 | 2.85 | -0.172 | 4.69 | 3.06 | 3.81 | 0.53 | 2.55 |
| AGTCAACGTTCACTAGGTAACGTAAGATTCAGCT | -0.243 | -0.0638 | -0.401 | -0.00739 | 0.00206 | 0.525 | 0.874 | 0.511 | 0.121 | 0.475 |
| TTACCAATGTGAGCTGAGGTCGTTGATCCAACTC | 0.612 | 0.222 | -0.15 | 0.408 | -0.727 | 0.851 | -0.119 | 0.638 | 0.496 | 0.42 |
| CCTTACGGGTCACTCCAGGTTATAGAATCGGAGT | 5.18 | 7.67 | 1.89 | 5.43 | 0.287 | 4.4 | 3.31 | 3.8 | 1.18 | 2.56 |
| AGAATGAGGTTAAGATCAGGTAAACAGAATACAT | 2.45 | 4 | -0.00313 | 2.24 | -0.136 | 3.9 | 2.61 | 2.31 | 0.859 | 1.75 |
| AGTCAAAGTTCACTCGGTAACGTAAGATTCAGCT | 5.02 | 5.41 | 3.18 | 3.38 | 1.27 | 4.24 | 5.6 | 5.93 | 2.54 | 4.94 |
| AATACTGGGTCACTAGGCCAGAGTAGGTACGAAT | 1.9 | 1.69 | 0.246 | 1.5 | 0.438 | 4.37 | 8.02 | 5.97 | 3.2 | 4.75 |
| GCGACTGGGGCATCAGGAGGTTACCATAACTTAA | 0.0636 | 0.325 | 0.0698 | 0.842 | -1.05 | 1.7 | 1.35 | 1.26 | 0.00065 | 0.599 |
| CCTACTGGGCCACGAAAGGTCATCGATTCAGTGA | 3.74 | 5.24 | 4.54 | 4.28 | 0.188 | 5.09 | 5.36 | 5.2 | 2.42 | 4.73 |
| AATGCAGGGTCATCGTAGGCCAGAGTACGCACAG | 7.22 | 6.03 | 1.22 | 4.54 | -0.0477 | 5.97 | 6.45 | 5.75 | 2.6 | 4.62 |
| ATATGTACGTTAGCTGGGGTCATTCAGACTAGGC | 3.94 | 3.99 | 2.29 | 4.39 | 1.42 | 4.07 | 1.74 | 2.27 | 0.566 | 1.33 |
| GCAGACAGGTGAAACGCGGGTAACTCAGGGTGGC | 0.0652 | 0.351 | -0.771 | -0.193 | -1.11 | 0.839 | 0.342 | -0.106 | -0.712 | -0.458 |
| TCTTGTAGATCCGCAGGTTAAGAAAGCTGGCCAA | 0.144 | 0.322 | -0.25 | 0.303 | -0.333 | 0.634 | -0.592 | 1.34 | 2.55 | 1.87 |
| ACAGCCAGGTGATGAAGGTAACTCAGGCTATCAT | -0.381 | -0.496 | -0.468 | -0.553 | -0.982 | 0.0268 | 0.565 | -0.0458 | -0.229 | -0.315 |
